# Source: PubChem BioAssay (several laboratories)
# In the library only some 4.5% were active in any assay of this set; here they are far more common.
# Rpn11 block = Rpn11 (human) deubiquitinase inhibition; inhibition, % at 20 µM; human 26S proteasome, Ub4-pepOG fluorescence polarization; 20S core pre-blocked with epoxomicin; 360,000 tested, 0.59% active; AID 588493;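 active = inhibition at 20 µM, scaled to each plate's controls, above about 33%, limit read from the data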
# Target sequence (O00487 whole entry, looked up): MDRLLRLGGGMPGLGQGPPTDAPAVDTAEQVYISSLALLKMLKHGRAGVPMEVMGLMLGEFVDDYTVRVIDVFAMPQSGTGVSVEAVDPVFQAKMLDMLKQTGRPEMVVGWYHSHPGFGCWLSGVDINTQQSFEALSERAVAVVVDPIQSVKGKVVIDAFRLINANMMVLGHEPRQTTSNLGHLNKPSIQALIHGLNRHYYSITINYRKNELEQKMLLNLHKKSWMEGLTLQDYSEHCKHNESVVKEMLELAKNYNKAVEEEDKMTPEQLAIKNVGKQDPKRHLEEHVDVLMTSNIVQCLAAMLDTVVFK
# ZTA DNA inh = ZTA (EBV) inhibition in EBNA-1 counter-screen; 320,000 tested, 0.15% active; ZTA-DNA binding, fluorescence polarization; inhibition, % at 11 µM; in the data active = inhibition above about 33%
# TPT1 inh = inhibitors of Candida albicans tRNA 2'-phosphotransferase TPT1; recombinant caTPT1, FP RNA substrate dephosphorylation; 300,000 tested, 0.81% active; AID 1962; inhibition, % at 5 µM;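 active = inhibition above the mean of all tested compounds plus 3 SD, set per screening campaign, cut at about 24% in these data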;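 note: plate controls were DMSO alone for no effect and ferristatin control at 100 nM for full effect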
# dFosB act-1 = mouse delta FosB homodimer activation | P13346 | purified delta FosB, TAMRA-CDK5 oligo fluorescence polarization; percent of positive-control signal above neutral wells | activation, % at 25 µM | 340,000 tested, 0.99% active;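 active = mean activation above about 17%, with every replicate also reaching it, limit read from the data, passing the limit was not always enough; inconclusive = only one of the two conditions met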
# Target sequence (P13346 whole entry, looked up): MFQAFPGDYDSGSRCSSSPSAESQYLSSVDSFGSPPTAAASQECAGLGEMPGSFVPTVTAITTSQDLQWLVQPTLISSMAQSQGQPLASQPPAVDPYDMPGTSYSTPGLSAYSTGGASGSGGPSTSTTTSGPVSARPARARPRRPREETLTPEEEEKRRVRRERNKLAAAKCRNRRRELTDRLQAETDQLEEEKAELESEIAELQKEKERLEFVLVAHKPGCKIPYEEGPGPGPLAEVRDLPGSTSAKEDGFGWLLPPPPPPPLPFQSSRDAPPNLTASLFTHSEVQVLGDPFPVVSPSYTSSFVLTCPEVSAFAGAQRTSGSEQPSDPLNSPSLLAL
# NR3A LBD binder = NR3A (human) ligand-binding domain modulation | NR3A LBD differential scanning fluorimetry, Tm shift; 0% = protein alone, 100% = glycine-bound protein | Tm shift relative to glycine control, % at 25 µM | 340,000 tested, 2.5% active;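 active = melting temperature shift of at least 10% of the positive control shift, at one fixed dose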
# EBNA-1 inhibitor = blocks EBNA-1 binding to DNA; EBNA-1 DNA binding, fluorescence polarization; inhibition, % at 14.8 µM; 300,000 tested, 0.34% active; in the data active = inhibition above about 28%
# dFosB act-2 = enhances mouse delta FosB homodimer binding to DNA. shares compounds with dFosB act-1. purified delta FosB, TAMRA-CDK5 oligo fluorescence polarization; normalised: neutral wells 0, positive control 100. activation, % at 24.9 µM. 2,400 tested, under 10 active;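 active = highest replicate activation at or above 34% and every replicate reaching that threshold; inconclusive = meets only one of the two criteria; inactive = meets neither criterion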;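 note: higher polarization means more probe DNA bound by delta FosB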
# * marks the source's active call; other numbers are inactive results; ? = inconclusive; nt = no result shown.
SMILES,Rpn11 block,ZTA DNA inh,TPT1 inh,dFosB act-1,NR3A LBD binder,EBNA-1 inhibitor,dFosB act-2
COc1cc(C2CC(=O)c3c(O)cc(O)cc3O2)ccc1O (stereo unspecified),-4.5,-13.7,-3.7,3.8,-0.5,-3.5,nt
O=C(CSc1nc(-c2ccccc2)c(-c2ccccc2)o1)NCCCO,0.3,-8.6,-3.3,-7.8,-2.4,-2.8,nt
Cc1ccc(C2(C)NC(=O)N(CC(=O)N3CCN(S(=O)(=O)c4cccc(F)c4)CC3)C2=O)cc1 (stereo unspecified),-5.1,-8.8,-0.2,-5.9,1.6,-3.2,nt
NC(N)=NS(=O)(=O)c1ccc(N/C=C/C(=O)c2ccc(Cl)c(Cl)c2)cc1,7.1,10.8,-0.1,45.5*,13.1*,3.7,3.6
C=CCn1c(SCC(=O)N(C)C2CCS(=O)(=O)C2)nc2ccccc2c1=O (stereo unspecified),0.4,17.1,-2.4,1.2,-0.6,-2.5,nt
O=C(C[n+]1ccc(/C=N/O)cc1)N1CCCCC1,-0.8,-6.0,0.7,6.3,1.5,-6.1,nt
COc1ccccc1CNC(=O)CSc1nc(N)c(C#N)c(-c2cccs2)c1C#N,-0.8,11.4,-2.0,75.3*,-14.7,-1.4,-3.7
O=C(CSc1nnc(NC(=O)c2cccc(F)c2)s1)NC1CCCC1,4.2,15.5,-3.4,60.3*,0.8,-0.9,1.2
Cc1ccc(NC(=O)c2cccs2)cc1,-3.4,-9.8,0.9,-0.2,-10.0,2.2,nt
COc1ccc(Cc2nnc(NC(=O)c3ccc(OC)c(OC)c3)s2)cc1,-2.7,0.5,3.1,-22.3,-3.7,-5.1,nt
O=[N+]([O-])c1ccc(NCc2ccc(Cl)cc2)nc1,-0.8,3.4,1.0,-5.0,-1.5,-5.8,nt
COc1ccc(-c2noc(N3CCCC(C(=O)Nc4cc(F)ccc4F)C3)n2)cc1 (stereo unspecified),6.7,-3.3,-0.7,-8.9,-0.8,1.1,nt
Cc1ccccc1OCCOc1cccc(/C=N/NC(=O)Cc2nnc(N)s2)c1,-3.7,17.5,1.1,48.5*,-9.6,-10.3,-1.4
CCC(C)NC(=O)Cn1c(=O)n(-c2ccc(OC)cc2)c(=O)c2ccc(C(=O)NCc3ccc(C)cc3)cc21 (stereo unspecified),15.7,-8.4,-2.3,32.9*,-1.0,5.3,4.8
Cc1sc2ncnc(SCC(=O)c3ccc(O)cc3O)c2c1C,13.1,22.5,1.1,40.3*,-0.5,19.3,1.4
CCOc1c(Br)cc(C(=O)N2CCCN(C)CC2)cc1OC,2.7,7.4,-0.2,-2.0,0.5,20.3,nt
COc1cccc(NC(=O)Cn2nnc(C(=O)NCCc3ccccc3)c2N)c1,1.3,-0.4,-1.8,37.1*,-2.7,18.5,3.0
CC(C)Oc1ccc(CNC(=O)Cn2c(=O)c3cccn3c3cccnc32)cc1,-1.6,-11.8,2.1,29.5*,0.3,3.1,8.1
O=C(CCN1C(=O)c2cccc3cccc(c23)C1=O)NCC1CCCO1 (stereo unspecified),-6.1,3.7,2.6,4.0,1.2,-7.4,nt
CC1(C(=O)NC2CCCCCC2)CCN1C(=O)C1(c2ccccc2)CC1 (stereo unspecified),4.4,nt,nt,nt,nt,nt,nt
CCC1CCc2sc(C(=O)NC3CCN(Cc4ccccc4)CC3)cc2C1 (stereo unspecified),-5.4,4.7,-0.5,29.0*,1.8,-9.0,0.9
O=C(c1ccc(NS(=O)(=O)c2ccc(Cl)c(Cl)c2)cc1)N1CCOCC1,0.4,nt,nt,-3.5,1.7,nt,nt
COc1cccc(CNC(=O)CCC2CCCN(C(=O)c3cc(C4CC4)[nH]n3)C2)c1 (stereo unspecified),7.4,3.3,-1.0,-8.9,-3.6,-0.7,nt
Oc1ccc(C[C@H]2CNC(=S)N2CC2CCCN2C[C@H](Cc2ccc(O)cc2)N2C[C@H](Cc3ccccc3)N(CCc3ccccc3)C2=S)cc1 (stereo partly specified),2.3,nt,nt,65.3*,11.9*,nt,5.8
O=C(Nc1ccc(Br)cn1)c1ccc2nccnc2c1,0.3,-10.1,4.4,43.3*,-1.1,-2.6,-0.1
SMILES,Rpn11 block,ZTA DNA inh,TPT1 inh,dFosB act-1,NR3A LBD binder,EBNA-1 inhibitor,dFosB act-2
O=C(Nc1ccc(N2CCN(c3ncccc3C(F)(F)F)CC2)nc1)c1cccs1,7.5,-8.0,-5.3,-6.0,-5.0,1.1,nt
COC(=O)c1cc(C(=O)Nc2nnc(C3CC3)s2)cc([N+](=O)[O-])c1,-3.4,-5.6,5.1,-9.2,-7.0,4.3,nt
COC(=O)c1ccc(NC(=O)C(=O)c2c[nH]c3ccccc23)cc1,0.6,20.5,1.0,71.8*,-1.3,5.1,7.0
Cc1ccc(C)c(NC(=O)COC(=O)c2ccc3c(c2)OCCO3)c1,-4.5,-5.1,nt,32.5*,1.9,nt,-13.5
Cc1ccc(C(=O)C[n+]2ccc(Cc3ccccc3)cc2)cc1,2.5,-26.9,-0.1,-1.5,0.1,-12.8,nt
Cc1cc(C)cc(OCC(=O)NNC(=O)CCC(=O)NCc2ccccc2)c1,1.4,-3.7,-1.0,2.0,-3.0,6.3,nt
COc1ccc(-c2cc(C)no2)cc1S(=O)(=O)N1CCOc2ccc(C)cc21,0.1,13.3,-2.0,44.1*,-7.0,4.6,-5.8
CSc1ccc(CNc2nc3ccccc3n3cnnc23)cc1,0.1,-1.3,-2.4,26.5*,2.4,-9.4,4.1
CC(=O)c1ccc(S(=O)(=O)NCCC(=O)NC2CCN(Cc3ccccc3)CC2)cc1,2.3,nt,nt,-3.6,-2.0,nt,nt
CC(C)(C)c1cc(C(=O)N/N=C/c2cc3c(cc2Br)OCO3)n[nH]1,1.9,-9.3,-1.7,27.3*,-9.7,-5.1,3.6
O=[N+]([O-])c1ccc(S(=O)(=O)CC2CSc3nc4ccccc4n32)cc1 (stereo unspecified),-2.3,13.3,0.5,-3.6,-3.3,9.1,nt
Cc1ccc2cccc(OCC(=O)N3CC(C)CC(C)C3)c2n1 (stereo unspecified),-10.3,-4.0,-2.5,-3.2,-0.5,0.0,nt
Cc1cccc2sc(NC(=O)c3cccc(S(=O)(=O)N4CCc5ccccc54)c3)nc12,-7.0,4.7,-0.9,9.2,9.6,-16.1,nt
COc1ccc(C)cc1NC(=O)Nc1ccc2c(c1)CCC2,7.1,-0.7,2.0,23.4*,11.1*,-4.1,0.9
O=C(COc1ccccc1C(=O)O)Nc1nc2ccc([N+](=O)[O-])cc2s1,-1.3,-10.3,4.5,25.0*,14.0*,-0.7,0.3
C(=N\N1CCN(C2c3ccccc3-c3ccccc32)CC1)/c1ccncc1,-3.8,8.6,-3.4,-6.7,-5.5,10.9,nt
COc1ccc(CC(=O)Nc2cccc(C(=O)Nc3ccccc3C(=O)O)c2)cc1OC,5.9,6.7,-3.2,-9.2,-5.7,-0.7,nt
